Compounds with a hit are over-represented: about 7.2% of the library has one in this group of screens.
HEK293 cAMP cs = parental HEK293 cAMP activation (counter-screen); 73,000 tested, 2.5% active; parental HEK293 CNG cAMP sensor, membrane potential fluorescence; Potency, µM (series often up to 57.1 µM), inactives show at the highest dose activation, hits mostly activators; note: % of control where 0% means no effect; nearly all actives have a fitted effect of over 55% in size
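Counterscreen for endogenous-receptor signalling: CNG-channel HEK 293 cells report cAMP rise by membrane depolarization. After 60 min dye equilibration with 100 uM RO 20-1724, compounds incubated 30 min before bottom-read fluorescence at 590 nm.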
Bst PK mod = modulators of Bacillus stearothermophilus pyruvate kinase | purified pyruvate kinase, luminescence ATP production; ribose 5-phosphate activator present at AC10 | Potency, µM | 51,000 tested, 1.2% active | AID 361; in the data active = potency below about 11 µM; inconclusive = mostly about 12 µM to 25 µM;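 the screen sought inhibitors and activators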;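 note: scaled between full activation by ribose 5 phosphate and full inhibition by luteolin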
FLuc inh = firefly luciferase inhibition | P08659 | purified firefly luciferase, luminescence, 8 min | Potency, µM (titrated, usually from 57.1 µM), without a hit: top-dose activity change, negative = inhibition, usual class: inhibitors | 72,000 tested, 2.2% active | AID 411; note: % is set by controls: 0 for no effect and ±100 for the full control effect; nearly all actives have a fitted effect of over 40% in size
Target sequence (P08659 whole entry, looked up): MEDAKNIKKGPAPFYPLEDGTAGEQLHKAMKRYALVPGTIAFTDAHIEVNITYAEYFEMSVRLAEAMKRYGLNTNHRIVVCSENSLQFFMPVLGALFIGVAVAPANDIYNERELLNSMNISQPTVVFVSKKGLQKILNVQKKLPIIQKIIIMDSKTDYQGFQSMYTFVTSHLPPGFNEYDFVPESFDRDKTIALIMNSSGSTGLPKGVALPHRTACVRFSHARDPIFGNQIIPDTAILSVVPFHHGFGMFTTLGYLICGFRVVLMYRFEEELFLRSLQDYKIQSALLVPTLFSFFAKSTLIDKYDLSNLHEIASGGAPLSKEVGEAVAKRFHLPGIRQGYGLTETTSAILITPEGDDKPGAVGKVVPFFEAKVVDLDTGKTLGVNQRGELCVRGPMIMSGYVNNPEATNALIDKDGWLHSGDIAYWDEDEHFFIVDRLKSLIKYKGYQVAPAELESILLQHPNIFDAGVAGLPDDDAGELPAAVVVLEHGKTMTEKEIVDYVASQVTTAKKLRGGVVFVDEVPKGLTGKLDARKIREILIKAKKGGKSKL
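Firefly luciferase (PKLight detection mix) with 10 uM ATP in pH 7.2 imidazole buffer (KCl, MgCl2, Tween 20, BSA). Compounds tested across a concentration series (qHTS). Luminescence read after 8 min at ambient temperature.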
Tau filament bind = binders of human tau filaments; AID 596; Potency, µM (top dose mostly 57.1 µM), without a hit: at the highest dose activity change, negative = inhibition; recombinant tau filaments, thioflavin S fluorescence, 15 h; filaments grown with octadecylsulfate alongside compound; 71,000 tested, 2% active; P10636;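 note: % is set by controls: 0 for no effect and ±100 for the full control effect; actives lower thioflavin S fluorescence by blocking filaments or displacing dye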
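Thioflavine S fluorescence (ex 450, em 510 nm) reports filaments formed from 1 uM human tau plus 30 uM ODS over 15 h at 37 C (10 mM HEPES pH 7.4, 100 mM NaCl, 5 mM DTT); compounds displacing dye or blocking filaments lower signal.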
TSHR agonist = TSH receptor (human) agonism | P16473 | HEK293-CNG-TSHR cells (CNG channel as cAMP sensor), membrane potential dye, cAMP | Potency, µM (titrated, usually from 57.1 µM), for inactives: top-dose activation, hits mostly activators | 73,000 tested, 0.48% active; active = well fitted activation curve with a large enough effect in the main read-out, with a control signal flat, not every such curve was filed as active; inconclusive = small, poorly fitted or top-dose-only effect, or a change in a side signal; inactive = no such curve, though single readings can be large or run the other way; % of control where 0% means no effect;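 note: the control signal comes from parental cells without the receptor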
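HEK 293 cells stably expressing TSHR and a cAMP-gated CNG channel; parental CNG-only cells as counterscreen. Cells preloaded 60 min with membrane potential dye plus 100 uM RO 20-1724, then compound 30 min; fluorescence read at 590 nm.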
ERK AVP block = vasopressin-driven ERK pathway inhibition | Potency, µM (top dose mostly 57.5 µM), without a hit: at the top dose activity, negative = inhibition, most hits filed as inhibitors | HEK293-V1b, vasopressin-stimulated pERK AlphaScreen | 72,000 tested, 0.99% active; note: % is set by controls: 0 for no effect and ±100 for the full control effect; nearly all actives have a fitted effect of over 55% in size
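Phosphorylated ERK1/2 detected via AlphaScreen bead proximity in lysates of V1b-expressing HEK293 cells given 25 nM vasopressin for 5 min after 30 min compound exposure (37 °C). AC50 from Hill equation; basal DMSO 0%, vasopressin 100%.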
An asterisk follows results filed as active; i = inactive; ? = inconclusive; . = no result given; ! = not active in a repeat; [ ] = another dose, or the depositor's remark. Unless noted, calls come from the whole dose curve; as a rule, active = well fitted curve in the direction sought with a large enough effect; inconclusive = small, poorly fitted or top-dose-only effect, or another doubt; inactive = no such curve, though single readings can be large; an effect the other way counts as inactive or inconclusive. Potency is the fitted concentration of half-maximal effect.

SMILES	HEK293 cAMP cs	Bst PK mod	FLuc inh	Tau filament bind	TSHR agonist	ERK AVP block
C[C@H](N)C(=O)OC(C)(C)Cc1ccc(Cl)cc1	-3.1%	.	-0.4%	-7.3%	-5.3%	10.8%
C[N+]1(C)CCc2cc3c(cc2[C@@H]1[C@@H]1C(=O)Oc2c1ccc1c2OCO1)OCO3	3.3%	.	0.5%	38.7%	-2.2%	-3.1%
Cc1noc(C)c1-c1ccc2ncnc(NCc3cccs3)c2c1	?	.	-0.7%[2.29 µM]	-5.4%	?	8.2%
CCc1ccc(N/C(SC)=C(/C#N)C(N)=O)cc1	24.0%	>57	-2.8%	-2.9%	-1.3%	-17.8%
O=C1c2c(O)cc(O)cc2O[C@@H](c2ccc(O)c(O)c2)[C@H]1O	8.8%	.	4.0%	-8.1%	12.9%	36.6%
CC(=O)N1CCC2(CC1)CCN(C(c1ccccc1)c1ccccc1)CC2	26.8%	.	0.0%[11.4 µM]	7.9%	9.1%	-8.7%
CCCNC(=O)OC[C@@H]1O[C@H](CCO/N=C(\C)CCN2CCCCc3nc(C)c(C)cc32)C=C[C@@H]1Oc1ccc(OC)cc1	14.1%[11.4 µM]	.	1.7%[11.4 µM]	.	9.9%[11.4 µM]	6.4%[11.5 µM]
COc1ccc(NC(=O)Nc2nccs2)cc1	13.4%	i	12.6µM*	-5.6%	.	-16.9%
O=C(c1cc(-c2ccc(O)cc2)on1)N1CCc2ccccc2C1	20µM*	.	-11.8%	-9.1%	?	31.6µM*
CCC(=O)Nc1ccc2nc(C)n(CC(=O)Nc3ccccc3)c(=O)c2c1	-7.2%	>57	-0.9%	12.6µM*	-0.4%	-7.2%
O=c1c(O)c(-c2ccc(O)cc2)oc2cc(O)ccc12	-17.0%	.	-0.8%[11.4 µM]	-26.7%	-4.1%	?
COC(=O)N1CCC[C@@]2(CCN(C(c3ccccc3)c3ccccc3)C2)C1	7.94µM*	.	1.9%[11.4 µM]	3.3%	?	4.3%
C=C[C@@]1(C)CC(=O)[C@@]2(O)[C@@]3(C)[C@@H](O)CCC(C)(C)[C@@H]3[C@H](O)[C@H](OC(C)=O)[C@@]2(C)O1	0.0794µM*	.	-0.3%	?	?	1.26µM*
Cn1c(C(=O)N2CCCC(C(=O)NCCCSC3CCCCC3)C2)cc2sccc21 (stereo not given)	?	>57	0.1%	60.0%	?	15.8µM*
COCCn1c(C)cc(C(=O)CSc2n[nH]c(N)n2)c1C	3.6%	>57	-4.4%	-10.4%	-12.6%	-24.6%
CC(N)=NCCCC[C@H](N)C(=O)O	5.8%	.	1.3%	?	9.0%	4.6%
O=C1CSC(c2cn(-c3ccccc3)nc2-c2cccs2)N1CC1CCCO1 (stereo not given)	9.9%	>57	1.1%	-15.7%	10µM*	-30.0%
O=C(O)[C@H]1CCCC[C@@H]1c1c2ccc(=O)c(O)c-2oc2c(O)c(O)ccc12	?	.	-3.2%[11.4 µM]	3.98µM*	?	-11.5%[11.5 µM]
CCSC1=C(C#N)C2(CCCCC2)C(C#N)=C(N)N1	-9.2%	i	15.8µM*	2.9%	-5.9%	?
Cc1nc(NCc2ccc3c(c2)OCO3)c2oc3ccccc3c2n1	?	>57	1.3%	42.5%	?	?
O=C(O)[C@@H]1[C@@H](C(=O)NCc2ccncc2)[C@@H]2C=C[C@@H]1O2	-2.0%[11.4 µM]	.	3.5%[11.4 µM]	4.7%[11.4 µM]	2.4%[11.4 µM]	-5.7%[11.5 µM]
C[C@@H](CCCCC(=O)Nc1ccc(C(F)(F)F)cc1)NCCc1cnc[nH]1	1.7%	.	0.5%	8.0%	-1.8%	-14.4%
COc1ccccc1NC(=O)N1CCc2[nH]c3ccc(Cl)cc3c2C1	-5.1%	.	-8.7%	i	-7.7%	25.1µM*
O=C(Nc1ccc(N2CCCCC2)cc1)c1ccccc1	-12.1%	.	.	.	-0.2%	.
CN1CCN(CCCN2c3ccccc3Sc3ccc(C(F)(F)F)cc32)CC1	7.4%[11.4 µM]	i	0.3%[25.5 µM]	?	-2.9%[11.4 µM]	25.1µM*!
SMILES	HEK293 cAMP cs	Bst PK mod	FLuc inh	Tau filament bind	TSHR agonist	ERK AVP block
Cn1c(=O)c2ncn(CC(=O)Nc3ccc4c5c(cccc35)CC4)c2n(C)c1=O	0.2%	i	-3.2%	12.6µM*	2.1%	-10.3%
CNc1nc(-c2cccnc2)nc2ccccc12	-7.5%	.	0.9%[2.29 µM]	-4.3%	1.0%	-25.9%
CC(C)OC(=O)c1cn(-c2ccccc2)nc1-c1ccco1	17.6%	>57	-2.2%	-2.3%	25.1µM*	-16.3%
Cc1cc(NC(=O)CC2CCCC2)n(-c2nc3ccccc3[nH]2)n1	25.1µM*	>57	-0.4%	15.6%	?	-11.3%
OCCN1CCN(C(=S)c2ccc(Cl)c(Cl)c2)CC1	-60.0%	.	-26.3%	6.8%	?	48.2%
COCCNC(=O)c1sc2nc(-c3ccccc3)cn2c1C	9.1%	.	-13.6%	8.4%	9.6%	5.4%
c1cncc(-c2cc(NCc3cccs3)ncn2)c1	14.2%	.	1.9%[2.29 µM]	-4.7%	2.4%	-24.6%
Cc1ccccc1Cn1c(=N)n(CC(O)c2ccco2)c2ccccc21 (stereo not given)	-8.4%	>57	2.5%	15.8µM*	1.4%	-2.1%
c1coc(-c2nnc3sc(-c4cccs4)nn23)c1	.	8.98*	0.4%[25.5 µM]	.	.	.
COCCn1c(C(=O)N(C)C)cc2c1C[C@H]1CN(C(=O)c3ccccc3)[C@@](Cc3ccc(F)cc3)(C(=O)OC)[C@@H]21	15.8µM*	.	.	4.9%	?	3.6%
O=C(c1ccncc1)N1CCC2(CC1)CN(c1ccccn1)C2	7.94µM*	.	0.8%[11.4 µM]	-10.3%	?	-20.1%
COC(=O)[C@@]1(Cc2ccccc2)[C@H]2c3cc(C(=O)N4CCCC4)n(CC4CC4)c3C[C@H]2CN1C(=O)c1ccccc1	2µM*	.	.	5.7%	?	-14.5%
N#CC1=C(N)NC(SCc2ccccc2)=C(C#N)C12CCCCC2	-13.2%[11.4 µM]	.	-1.1%	-5.8%[11.4 µM]	-21.6%[11.4 µM]	?
C/C(=C\CO)CCC(C)CCCC(C)CCCC(C)C (stereo not given)	.	.	.	.	.	27.6%
COC(=O)C1=C(C)N(Cc2ccccc2)C2=C3C(=O)N(C)C(=O)C3[C@@](O)(C(=O)OC)C(=O)N2C1c1ccccc1 (stereo not given in full)	3.0%[11.4 µM]	.	.	.	?	0.8%[11.5 µM]
c1csc(-c2nc3nc4ccccc4nc3n2Cc2ccc3c(c2)OCO3)c1	-7.5%	.	-8.8%	3.16µM*	-10.4%	16.0%
Fc1ccc(-c2nnc(NC3=NCCCCC3)o2)cc1	-2.1%	4.51*	2.51µM*	0.0%	-7.4%	-16.1%
CC(C)Oc1ccccc1C1CC(=O)Nc2cc3c(cc21)OCCO3 (stereo not given)	?	>57	0.0%	0.8%	?	15.8µM*
COC(=O)c1oc2ccc(Br)cc2c1-n1cccc1	31.6µM*	>57	7.0%	12.1%	?	15.6%
Cc1cccc(C)c1N1C(=O)c2ccccc2C1=O	5.3%	.	-1.0%	4.0%	8.2%	-1.4%
Brc1ccccc1-c1nnc(-c2cccnc2)o1	12.0%	>57	?	-13.8%	3.2%	-29.2%
O=C(Oc1ccccc1)N1CCC[C@@]2(CCN(c3ccccn3)C2)C1	?	.	0.2%[11.4 µM]	-1.5%	?	17.9%

Source: PubChem BioAssay
